# Data reported in PubChem BioAssay AID463173 (ICCB-Longwood Screening Facility, Harvard Medical School, 2010).
# Hit rate of the full screen: of about 52,000 compounds, about 4,300 (8.3%) were called active. Only a selection was taken, and actives are over-represented in it overall. Values without a mark were called inactive. Rule as the data show it: active = survival mostly below about 52% (no sharp cut-off); inactive = mostly above about 56%.
# Tested on: DeltatarO mutant
# Assay: S. aureus survival, RN4220 and DeltatarO strains – OD600, teichoic acid synthesis inhibitors, primary screen (AID 463173)
# Settings: S. aureus RN4220 wild type/DeltatarO growth, OD600, 18 h, active compounds read low, screened at 18.75 µg/mL (by protocol)
row,Compound,survival
1,Cc1ccc(S(=O)(=O)c2nc(-c3ccccc3Cl)oc2N2CCCCCC2)cc1,25% (active)
2,COc1ccc(-c2nc(CSc3nncn4c3cc3oc(C)cc34)c(C)o2)cc1,56%
3,Cc1ccc(NC(=O)c2ccco2)c(OCc2cc(=O)n3cc(C)sc3n2)c1,102%
4,COC(=O)c1sc2cccc(F)c2c1S(=O)(=O)Nc1cc(C)c(Cl)cc1OC,89%
5,CCOC(=O)c1c(NC(=O)c2ccc(S(=O)(=O)N(CC(C)C)CC(C)C)cc2)sc2c1CCN(C(=O)OCC)C2,124%
6,Cc1cc(C)cc(NC(=O)C(=O)NCCc2sc(-c3cccc(F)c3)nc2C)c1,80%
7,Cc1ccc(S(=O)(=O)c2nc(-c3ccc(F)cc3)oc2SCC(=O)c2ccccc2)cc1,47% (active)
8,O=C(CSc1nc2c([nH]c3ccccc32)c(=O)n1-c1ccccc1)c1ccccc1,77%
9,O=C(NC1CCN(Cc2nnnn2Cc2ccc3c(c2)OCO3)CC1)c1ccccc1F,91%
10,COc1ccc(CN2C(=O)N(c3ccc(F)cc3)C(=O)C2CC(=O)Nc2cc(OC)cc(OC)c2)cc1 (stereo unspecified),81%
11,CCCc1cnc2c(c1SCC(=O)N1CCC(C)CC1)c(=O)n(C)c(=O)n2C,96%
12,O=c1oc2ccccc2cc1-c1cn2cc(Cc3cc(Cl)ccc3Cl)sc2n1,52% (active)
13,Cc1ccc(C)c(N2CCN(S(=O)(=O)c3cn(C)c(C)n3)CC2)c1,72%
14,O=C(c1ccccc1Cl)N1CCN(CCc2ccccn2)CC1,52%
15,CCCn1c(=S)[nH]c2c1c(=O)[nH]c(=O)n2C,66%
16,COc1ccc(-c2cn(-c3ccc(C)cc3)c(S(=O)(=O)CC(=O)Nc3ccc(F)cc3)n2)cc1,150%
17,CCn1c(SCCOc2ccccc2F)nc2ccccc21,0% (active)
18,COc1cc2c(cc1NC(=O)COc1cc(C)ccc1C)oc1ccccc12,79%
19,CCc1ccc2oc(C(=O)N(Cc3cccc(Cl)c3)Cc3ccco3)c(C)c2c1,53%
20,CCOc1ccccc1N1CC(c2nc3ccccc3n2Cc2c(C)cc(C)cc2C)CC1=O (stereo unspecified),92%
21,O=C(CCn1c(=O)c2cccn2c2ccc(F)cc21)NCCc1ccccc1,42% (active)
22,O=S(=O)(c1ccc(Cl)cc1)N1CCC(c2ccncc2)CC1,73%
23,Cc1ccc(COC(=O)c2[nH]c3c(c2C)C(=O)CC(c2ccc(N(C)C)cc2)C3)cc1 (stereo unspecified),77%

row,Compound,survival
1,Cc1ccccc1OCCCCn1c(-c2ccc(Cl)cc2)nc2ccccc2c1=O,71%
2,O=C(NCc1ccccc1)C(=O)Nc1ccc2nc3n(c(=O)c2c1)CCCCC3,88%
3,COc1cc2c(-c3ccccc3O)nc3c(c(C)nn3-c3ccccc3)c2cc1OC,68%
4,COc1cc(NC(=O)N2CCSc3ccccc32)cc(OC)c1OC,52% (active)
5,COc1cccc(-c2nc3c(c(SCC(=O)Nc4cc(C)ccc4C)n2)Cc2c(CO)cnc(C)c2O3)c1,77%
6,Cc1ccc(NC(=O)CSc2nc(=O)cc(N)n2-c2ccccc2)cc1,87%
7,COC(=O)c1cc(S(=O)(=O)NCC2CCN(Cc3ccc(F)cc3)CC2)cn1C,109%
8,Cc1cc(C)c2oc(-c3ccc(C)c(NC(=O)/C=C/c4ccco4)c3)nc2c1,45% (active)
9,COc1cc(-c2ccno2)ccc1S(=O)(=O)N1CCN(c2ccc(F)cc2)CC1,67%
10,Cc1ccc(Cl)cc1N1CCN(C(=O)Cn2cnc3sc(C)c(S(=O)(=O)N4CCC(C)CC4)c3c2=O)CC1,47% (active)
11,CCn1c2ccccc2c2cc(NC(=O)COC)ccc21,43% (active)
12,Cc1ccc(-c2nc(CS(=O)(=O)CC(=O)NCCc3ccccc3)c(C)o2)cc1,100%
13,O=C(NCc1cccs1)c1nn(-c2ccccc2)nc1CO,84%
14,O=C(CSc1nnc(-c2cccs2)o1)N1c2ccccc2CCc2ccccc21,70%
15,Cn1ccc2cc(S(=O)(=O)N3CCN(C(=O)Nc4ccc(F)cc4F)CC3)ccc21,70%
16,CCN1C(C(=O)c2ccccc2)=C(OC(=O)c2ccc(OC)cc2)c2ccccc2S1(=O)=O,46% (active)
17,CCc1nnc(NC(=O)c2nc(S(=O)(=O)Cc3cccc(C)c3)ncc2Cl)s1,31% (active)
18,CCOc1ccc(-c2cn3c(n2)sc2cc(C(=O)NCCCN4CCCCC4)ccc23)cc1,-1% (active)
19,COc1ccccc1NC(=O)Cn1c(=O)n(CC(=O)NCc2ccccc2Cl)c(=O)c2sccc21,172%
20,Cc1nc(N2CCCC2)ncc1C(=O)Nc1ccc(F)cc1F,90%
21,CCOC(=O)c1c(S(=O)(=O)NCC(=O)NCc2ccccc2Cl)c(C)n(C)c1C,97%
22,CC(C)(C)c1ccc(CN(Cc2ccco2)Cc2nnnn2C2CCCCC2)cc1,105%
23,CCOC(=O)COc1ccc(C)cc1C(=O)c1ccn2nc(-c3ccc(F)cc3)cc2n1,69%

row,Compound,survival
1,NC(=O)N/N=C/c1ccc(-c2ccc(Cl)cc2)o1,87%
2,CC1CCCN(C(=O)CSc2c3c(nc4cc(Cl)ccc24)CCCC3)C1 (stereo unspecified),-5% (active)
3,Cc1c(Cl)cccc1NC(=O)CC(c1ccc(F)cc1)N1Cc2ccccc2C1=O (stereo unspecified),37% (active)
4,COCCCNC(=O)Nc1cc(C(=O)NCc2ccc(OC)cc2)ccc1N1CCCC1,67%
5,CCOC(=O)CC(NC(=O)CCc1c(C)nc2ncnn2c1C)c1ccc(OC(C)C)cc1 (stereo unspecified),114%
6,CC(=O)c1ccc(NC(=O)C2=CC(c3ccc4c(c3)OCO4)=NS(=O)(=O)N2C)cc1,103%
7,Cc1c(C(=O)O)oc2c1-c1nn(Cc3ccc(Cl)cc3)cc1CC2,89%
8,OC(COc1ccc(Cl)cc1Cl)CN1CCCCC1 (stereo unspecified),70%
9,COc1ccc(N2C(=O)CC(N3CCCCC3C)C2=O)cc1 (stereo unspecified),106%
10,CC(C)c1ccc(C(=O)CC2(O)C(=O)N(CCc3ccccc3)c3ccc(Cl)cc32)cc1 (stereo unspecified),33% (active)
11,Cc1cccc(-c2cc(NC(=O)C(C)(C)C)n(-c3ccccc3)n2)c1,99%
12,COc1ccc(CCNC(=O)c2cc(S(=O)(=O)N3CCCC(C)C3)cn2C)cc1OC (stereo unspecified),47% (active)
13,Cc1cn(C)c(CC(=O)NCc2ccccc2)c1C(=O)O,85%
14,COc1ccccc1N1CCN(C(=O)C2CCCN(S(=O)(=O)c3ccc4c(c3)CCCN4C(C)=O)C2)CC1 (stereo unspecified),88%
15,CCc1ccccc1N(C)C(=O)c1cc2c(=O)oc3ccccc3c2s1,42%
16,CCOC(=O)c1ccc(N2C(=O)c3n[nH]c(-c4cccs4)c3C2c2ccc(CC)cc2)cc1 (stereo unspecified),99%
17,Cc1ccccc1NC(=O)Cn1c(=O)n(CCC(=O)NCc2ccc3c(c2)OCO3)c(=O)c2sccc21,150%
18,O=C(CCNS(=O)(=O)c1ccc(Br)s1)Nc1ccc(Br)cc1,40% (active)
19,COC(=O)c1cccnc1-n1c(=O)c2cccnc2n(CC(=O)Nc2c(C)cc(C)cc2C)c1=O,82%
20,CC(=O)Nc1ccc(S(=O)(=O)NCC2CCC(C(=O)NCCN(CC(C)C)CC(C)C)CC2)cc1 (stereo unspecified),61%
21,CC(=O)c1cccc(NC(=O)CCc2c(C)nc3c(-c4ccc(F)cc4)c(C)nn3c2C)c1,76%
22,COc1cc(-c2nc(SCC(=O)Nc3ccc(C)cc3)c(-c3ccc(F)cc3)[nH]2)cc(OC)c1OC,91%
23,CCc1cccc(NC(=O)c2cc(-c3ccccc3)n[nH]2)c1,90%

row,Compound,survival
1,CC1=C(C)NC(=S)SC1,101%
2,Cc1cc(=O)n(Cc2c(F)cccc2Cl)c2c1c(C)nn2C,81%
3,CC1=C(C(=O)Nc2ccc(C)cc2C)C(c2ccc(Br)cc2)n2ncc(C(=O)Nc3cccc(C)c3)c2N1 (stereo unspecified),128%
4,CCc1cccc(C)c1NC(=O)Cn1nc(C)n2cccc2c1=O,92%
5,CC1CCc2c(sc(NC(=O)C3c4ccccc4Oc4ccccc43)c2C(=O)OC(C)C)C1 (stereo unspecified),47% (active)
6,CCc1cccc(N2C(=O)CSC23C(=O)Nc2ccccc23)c1 (stereo unspecified),85%
7,COc1nc(Nc2ccc(C)cc2)nc(NC2CCCC2)n1,81%
8,CCc1ccc2oc(-c3ccc(NC(=O)c4ccc(OC)c(Br)c4)cc3)nc2c1,60%
9,CCN1c2ccccc2-c2nc(SCC(=O)Nc3cccc(C)c3C)ncc2S1(=O)=O,101%
10,COc1ccc(N(C(=O)COc2ccccc2OC)S(=O)(=O)c2ccc(Cl)cc2)cc1,71%
11,COc1cccc(C(=O)Nc2ccc3nc(SCC(=O)N4CCc5ccccc54)sc3c2)c1,59%
12,CCOC(=O)c1cnc(N2CCN(c3ccc(OC)cc3)CC2)c2ccccc12,97%
13,CCn1cc(C(=O)NCCCOC)c(=O)c2cc(S(=O)(=O)N3CCc4ccccc4C3)ccc21,92%
14,CCCOc1ccc(C2c3c(oc4ccccc4c3=O)C(=O)N2c2nnc(C(C)C)s2)cc1 (stereo unspecified),58% (active)
15,COc1ccc(C2(C(=O)N3CCCC3)CCCC2)cc1OC,89%
16,CCOC(=O)c1ccc(OC(=O)c2cn(-c3cccc(OC)c3)c(=O)c3ccccc23)cc1,85%
17,CCOc1ccc(NC(c2ccc(Cl)cc2)c2nnc(-c3cccc(F)c3)o2)cc1 (stereo unspecified),90%
18,CCc1ccc(-c2cn3c(n2)sc2cc(C(=O)NCC(C)c4ccccc4)ccc23)cc1 (stereo unspecified),69%
19,CCOC(=O)c1ccc(NC(=O)CSc2nnc3c4ccccc4n(CC)c3n2)cc1,72%
20,NNC(=O)C(Sc1n[nH]c(=O)[nH]c1=O)c1ccccc1 (stereo unspecified),80%
21,OCCNc1nc2ccccc2n1CCOc1ccccc1,68%
22,CCN1CCN(c2ccc(NC(=O)COc3ccccc3)cc2)CC1,106%
